# From paper PMC5892938, “SARNAclust: Semi-automatic detection of RNA protein binding motifs from immunoprecipitation data”
# In all, about 11,000 sequences were measured (“log2 fold change”: median about 0.00022, highest 2% from about 0.34 on). The list shows a part of the results.
# Molecular target: GST-SBP-SLBP (stem-loop binding protein) (Homo sapiens, UniProt Q14493 1-270)
# Experiment: targeted RNA Bind-n-Seq; RBNS binding buffer: 25 mM Tris pH 7.5, 150 mM KCl, 3 mM MgCl2, 0.1% Tween, 0.5 mg/mL BSA, 1 mM DTT; 27 nM protein, 750 pM RNA pool; temperature not stated; high values mean tight binding
# Conditions: protein: recombinant; tags: N-terminal GST and SBP (pGEX6P1-SBP); structured_RNA
# How it was run: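 A designed RNA oligo pool, transcribed with T7, was present at 750 pM and incubated in RBNS binding buffer with 27 nM of GST-SBP-tagged protein that had been expressed in Rosetta(DE3) pLysS E. coli and purified with glutathione. After reverse transcription with a 10-nucleotide barcoded primer and PCR, the bound RNA was sequenced as 200-cycle paired-end reads on a MiSeq. Each sequence's binding signal is the DEseq binary-logarithm fold change in read counts, computed after joining reads with FLASH, aligning with HISAT2 and collapsing by barcode.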
row,Sequence,binding signal [log2 fold change]
1,GGUCACGUCUCAAUCAACUCUUUCUCAGGAGUUUCCUCCUGUUUACUCAACAGCUCGCAGUCAAG,0.312 ± 0.17
2,GGUCACGUCUCAAUCAACUCAAUCUCAGGAGUUUUCUCCUGUAUACUCAACAGCUCGCAGUCAAG,0.429 ± 0.219
3,GGUCACGUCUCAAUCAACUCUUUCUCAGGAGUUUACUCCUGUAUAUUCAACAGCUCGCAGUCAAG,0.355 ± 0.213
4,GGUCACGUCUCAAUCAACUCAUCGCCAGGAGUUUGCUCCUGUAUUUUCAACAGCUCGCAGUCAAG,0.321 ± 0.274
5,GGUCACGUCUCAAUCAACUCUAUCUCAGGAGUUUACUCCUGUAUAUUCAACAGCUCGCAGUCAAG,0.337 ± 0.252
6,GGUCACGUCUCAAUCAACUCAUCGUCAGGAGUUUUCUCCUGUAAACUCAACAGCUCGCAGUCAAG,0.313 ± 0.233
7,GGUCACGUCUCAAUCAACUCCAUCGAGGGGGGGAAAACCCCUUUACCCUCAAUAUCAACAGCUCGCAGUCAAG,0.429 ± 0.437
8,GGUCACGUCUCAAUCAACUCAAACGAGGGGGGGAAAACCCCUUUACCCUCCAUAUCAACAGCUCGCAGUCAAG,0.344 ± 0.458
9,GGUCACGUCUCAAUCAACUCAUACGAGGGGGGGAAAACCCCUUUACCCUCUCCAUCAACAGCUCGCAGUCAAG,0.329 ± 0.398
10,GGUCACGUCUCAAUCAACUCCAUCGAGGGGGGGAAAACCCCUUUACCCUCCAAUUCAACAGCUCGCAGUCAAG,0.49 ± 0.445
11,GGUCACGUCUCAAUCAACUCCAAAGAGGGGGGGAAAACCCCUUUACCCUCCGCAUCAACAGCUCGCAGUCAAG,0.352 ± 0.42
12,GGUCACGUCUCAAUCAACUCCAAAGAGGGGGGGAAAACCCCUUUACCCUCCGUUUCAACAGCUCGCAGUCAAG,0.395 ± 0.435
13,GGUCACGUCUCAAUCAACUCCAAAGAGGGGGGGAAAACCCCUUUACCCUCAACCUCAACAGCUCGCAGUCAAG,0.316 ± 0.391
14,GGUCACGUCUCAAUCAACUCAGAAGAGGGGGGGAAAACCCCUUUACCCUCCAAAUCAACAGCUCGCAGUCAAG,0.431 ± 0.433
15,GGUCACGUCUCAAUCAACUCCAAAGAGGGGGGGAAAACCCCUUUACCCUCACUUUCAACAGCUCGCAGUCAAG,0.398 ± 0.419
16,GGUCACGUCUCAAUCAACUCCAAAGAGGGGGGGAAAACCCCUUUACCCUCCACAUCAACAGCUCGCAGUCAAG,0.399 ± 0.418
17,GGUCACGUCUCAAUCAACUCCAAAGAGGGGGGGAAAACCCCUUUACCCUCGUCCUCAACAGCUCGCAGUCAAG,0.369 ± 0.406
18,GGUCACGUCUCAAUCAACUCACACGAGGGGGGGAAAACCCCUUUACCCUCUCUAUCAACAGCUCGCAGUCAAG,0.553 ± 0.407

row,Sequence,binding signal [log2 fold change]
1,GGUCACGUCUCAAUCAACUCUCCCGAGGGGGGGAAAACCCCUUUACCCUCACUAUCAACAGCUCGCAGUCAAG,0.31 ± 0.449
2,GGUCACGUCUCAAUCAACUCCAUCGAGGGGGGGAAAACCCCUUUACCCUCACUCUCAACAGCUCGCAGUCAAG,0.322 ± 0.422
3,GGUCACGUCUCAAUCAACUCAAUCGAGGGGGGGAAAACCCCUUUACCCUCACUCUCAACAGCUCGCAGUCAAG,0.375 ± 0.412
4,GGUCACGUCUCAAUCAACUCUAUCGAGGGGGGGAAAACCCCUUUACCCUCACACUCAACAGCUCGCAGUCAAG,0.573 ± 0.408
5,GGUCACGUCUCAAUCAACUCUUCCGAGGGGGGGAAAACCCCUUUACCCUCACUAUCAACAGCUCGCAGUCAAG,0.347 ± 0.442
6,GGUCACGUCUCAAUCAACUCUCUCGAGGGGGGGAAAACCCCUUUACCCUCACAAUCAACAGCUCGCAGUCAAG,0.571 ± 0.435
7,GGUCACGUCUCAAUCAACUCUAUCGAGGGGGGGAAAACCCCUUUACCCUCACAAUCAACAGCUCGCAGUCAAG,0.599 ± 0.418
8,GGUCACGUCUCAAUCAACUCACACGAGGGGGGGAAAACCCCUUUACCCUCUACCUCAACAGCUCGCAGUCAAG,0.472 ± 0.426
9,GGUCACGUCUCAAUCAACUCUACAGAGGGGGGGAAAACCCCUUUACCCUCACUCUCAACAGCUCGCAGUCAAG,0.332 ± 0.424
10,GGUCACGUCUCAAUCAACUCAAUAGAGGGGGGGAAAACCCCUUUGCCCUCAAUCUCAACAGCUCGCAGUCAAG,0.451 ± 0.42
11,GGUCACGUCUCAAUCAACUCAAUAGAGGGGGGGAAAACCCCUUUGCCCUCGAAAUCAACAGCUCGCAGUCAAG,0.399 ± 0.404
12,GGUCACGUCUCAAUCAACUCAAUAGAGGGGGGGAAAACCCCUUUGCCCUCAACAUCAACAGCUCGCAGUCAAG,0.421 ± 0.37
13,GGUCACGUCUCAAUCAACUCCAUAGAGGGGGGGAAAACCCCUUUGCCCUCGAAAUCAACAGCUCGCAGUCAAG,0.382 ± 0.389
14,GGUCACGUCUCAAUCAACUCAUUAGAGGGGGGGAAAACCCCUUUGCCCUCAAAAUCAACAGCUCGCAGUCAAG,0.487 ± 0.428
15,GGUCACGUCUCAAUCAACUCAUUAGAGGGGGGGAAAACCCCUUUGCCCUCAUACUCAACAGCUCGCAGUCAAG,0.461 ± 0.451
16,GGUCACGUCUCAAUCAACUCACUAGAGGGGGGGAAAACCCCUUUGCCCUCCAACUCAACAGCUCGCAGUCAAG,0.317 ± 0.385
17,GGUCACGUCUCAAUCAACUCCUUAGAGGGGGGGAAAACCCCUUUGCCCUCAUACUCAACAGCUCGCAGUCAAG,0.464 ± 0.44
18,GGUCACGUCUCAAUCAACUCACUAGAGGGGGGGAAAACCCCUUUGCCCUCAUACUCAACAGCUCGCAGUCAAG,0.37 ± 0.365
